# Experimental data published in PubChem BioAssay (NCI).
# This is part of a sample that, as a whole, favours compounds with a hit. Of some 83,000 tested, about 20% had one in any assay.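 A percent growth of 40 corresponds to 60% growth inhibition; 0 means no net growth; -100 means all cells died. Active threshold: below 10.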 Values without a mark were called inactive. The source made the active and inactive calls.
# Tests used:
# Assay in all cases: NCI-60 one-dose screen, 48 h (100 = growth as untreated, 0 = no growth, -100 = all killed)
# Conditions in all cases: 10 µM unless noted
# HCT-15 colon = test system: HCT-15 colon
# HT29 colon = test system: HT29 colon
# SNB-75 CNS = test system: SNB-75 CNS
# SNB-19 CNS = test system: SNB-19 CNS
# U251 CNS = test system: U251 CNS
# PC-3 prostate = test system: PC-3 prostate
# SK-MEL-5 melanoma = test system: SK-MEL-5 melanoma
# UACC-62 melanoma = test system: UACC-62 melanoma
# LOX IMVI melanoma = test system: LOX IMVI melanoma
# SK-MEL-28 melanoma = test system: SK-MEL-28 melanoma
# SK-MEL-2 melanoma = test system: SK-MEL-2 melanoma
# EKVX NSCLC = test system: EKVX NSCLC
# SN12C renal = test system: SN12C renal
# UO-31 renal = test system: UO-31 renal
# TK-10 renal = test system: TK-10 renal
# ACHN renal = test system: ACHN renal
# CAKI-1 renal = test system: CAKI-1 renal
# A498 renal = test system: A498 renal
# CCRF-CEM leukemia = test system: CCRF-CEM leukemia
# MOLT-4 leukemia = test system: MOLT-4 leukemia
Structure (SMILES),growth (HCT-15 colon),growth (HT29 colon),growth (SNB-75 CNS),growth (SNB-19 CNS),growth (U251 CNS),growth (PC-3 prostate),growth (SK-MEL-5 melanoma),growth (UACC-62 melanoma),growth (LOX IMVI melanoma),growth (SK-MEL-28 melanoma),growth (SK-MEL-2 melanoma),growth (EKVX NSCLC),growth (SN12C renal),growth (UO-31 renal),growth (TK-10 renal),growth (ACHN renal),growth (CAKI-1 renal),growth (A498 renal),growth (CCRF-CEM leukemia),growth (MOLT-4 leukemia)
COc1cc(C2CC(c3ccc(F)cc3)=Nc3c(N)nc(N)nc3N2)ccc1Oc1nc(Nc2ccc(F)cc2)nc(N(C)C)n1 (stereo not given),35.7%,22.1%,58.3%,65.1%,52.9%,27%,-94.3% (active),73.4%,38.5%,84.2%,19.2%,56.4%,79.7%,48%,88.7%,51.4%,40.5%,74%,44.2%,1.16% (active)
CCCCCCCCc1ccc(C(=O)Nc2cccc(O)c2)cc1,47.4%,78.7%,103%,83%,77.5%,52.4%,46.6%,69.4%,64.7%,83.4%,83.8%,66.4%,65.4%,34.4%,106%,57.3%,77.8%,115%,0.746% (active),35.5%
O=S(=O)(c1nc(-c2ccc(Br)cc2)oc1-c1ccc(Cl)cc1)N1CCCC(O)C1 (stereo not given),42.6%,11.2%,94.6%,62%,64.8%,28.2%,82.6%,53.8%,4.05% (active),79.4%,65.2%,50%,-59.5% (active),37.4%,102%,53.8%,71.1%,83.3%,48.1%,6.98% (active)
COc1ccc(-c2cc(C(=O)N=Nc3c(O)[nH]c4ccc(Cl)cc34)c3ccccc3n2)cc1,-42.2% (active),-17.3% (active),62.9%,23.5%,-64.1% (active),48%,93%,73.2%,-29.8% (active),-6.34% (active),63.4%,21.3%,51.4%,80.6%,116%,-6.95% (active),44.6%,148%,85.7%,68.8%
N#Cc1cc(-c2ccnc(Nc3ccc(N4CCN(C5COC5)CC4)cc3)n2)ccc1N1CCCC1,41.9%,18.6%,15.7%,117%,75.7%,64.4%,62.2%,87.1%,40%,77.2%,84.5%,90.9%,52.1%,30.5%,66.9%,50.3%,18.1%,71.2%,43.4%,40.4%
CC(Nc1ncnc2ccc(-c3ccc4oc(N)nc4c3)cc12)c1ccccc1 (stereo not given),5.13% (active),29.5%,-82.8% (active),20.3%,-22.8% (active),34.4%,-75.3% (active),11.9%,-97.7% (active),17.4%,34.6%,5.01% (active),-17.7% (active),-76.4% (active),-41.4% (active),-64.2% (active),-40.6% (active),49.8%,2.38% (active),-39.9% (active)
CN1CCN(c2ccc3c4c(cccc24)C(=O)N(c2cccc(-c4nn(-c5ccccc5)cc4-c4nc5ccccc5s4)c2)C3=O)CC1,10.2%,45.6%,81.9%,82.9%,67.9%,90.6%,90.3%,119%,96.6%,51.6%,120%,107%,94.8%,68.5%,119%,101%,97%,128%,60.3%,47.5%
CCC(=O)c1cc(C(=O)OC)c2ccc3c4ccccc4ccc3n12,91.4%,73.3%,47%,66.9%,21.9%,92.6%,93.8%,89.6%,77.9%,99.6%,105%,83.6%,57.9%,52.9%,63.9%,0.659% (active),42.7%,136%,97.8%,94.8%
N#C/C(=C/c1ccc(Cl)cc1)c1nnc(NC(=O)c2ccc(-n3c(=O)[nH]c4ccccc4c3=O)cc2)s1,95.2%,68.8%,53.3%,51.8%,27.1%,76.2%,27.7%,67.2%,41.8%,74.9%,91.6%,86%,61.1%,77.8%,114%,84.3%,95.5%,116%,97.9%,94.9%
O=C(Cn1c(/C=C/c2ccc([N+](=O)[O-])cc2)nc2ccccc2c1=O)Nc1ccccc1,85.8%,45.8%,38.5%,37.2%,69.4%,85.1%,82.6%,69.6%,58.4%,76.1%,74.7%,79.9%,61.6%,90.4%,95.3%,47.8%,57.3%,143%,101%,107%
O=C(c1ccc(O)cc1)C1[C@H](c2ccccc2Br)[C@@H](c2ccccc2)NC12C(=O)Nc1ccccc12 (stereo not given in full),34.7%,-7.42% (active),36.8%,58.5%,7.5% (active),18.2%,28.1%,31.9%,5.24% (active),59.3%,-3.4% (active),28.3%,30.2%,28.9%,49.9%,25.9%,23.6%,52.1%,21.3%,3.1% (active)
N/C(=N\c1nc2ccccc2s1)NC(=O)Nc1ccccc1[N+](=O)[O-],5.8% (active),-31.5% (active),19.5%,21.1%,7.5% (active),29.3%,-21.5% (active),12%,10%,51%,20.5%,38.7%,5.63% (active),26.8%,52.8%,20.2%,16%,89%,1.29% (active),15.2%
CC1=NN(C2=NC(=O)C(CC(=O)Nc3ccccc3C(F)(F)F)S2)C(c2ccc(N(C)C)cc2)C1 (stereo not given),17.1%,40.8%,54.9%,54.5%,49.3%,34.6%,43.4%,41.4%,46.3%,42%,65.2%,48.5%,46.5%,41.6%,71.5%,35.8%,71%,79.2%,36.9%,28.4%
Cc1cc(=O)oc2cc(OCC(O)CNN3C(=O)c4cccc5c(N6CCN(C)CC6)ccc(c45)C3=O)ccc12 (stereo not given),91%,89.6%,82.4%,96.2%,103%,105%,102%,79.2%,71%,-17.3% (active),92.2%,97.3%,88.9%,83.8%,138%,91.2%,96.2%,122%,96.7%,90.4%
CCN1CCN(Cc2ccc(C(=O)Nc3cccc(Nc4ccc5c(OC)cccc5n4)c3)cc2C(F)(F)F)CC1,-83.3% (active),-67.6% (active),-89.7% (active),-99.7% (active),-80.9% (active),-38.6% (active),-99.2% (active),-95.1% (active),-92.1% (active),-100% (active),-76% (active),-95.7% (active),-90.5% (active),-85.8% (active),-86.2% (active),-100% (active),-98.3% (active),-88.8% (active),-30.5% (active),-45.4% (active)
